These results are taken from PubChem BioAssay (NCATS).

Assay [1] in a line: qHTS profiling for inhibitors of Plasmodium falciparum (3D7) proliferation (AID 743322).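 Note: infected erythrocytes exposed to compound for 72 h before lysis; 100% = DMSO vehicle wells and 0% = 0.29 µM artemisinin.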 The conditions noted are these: P. falciparum 3D7 proliferation; at 28.7 µM (top of the series). In outline:
(§1)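 Parasite DNA was quantified by SYBR Green I fluorescence (ex 485, em 535 nm) after overnight lysis in saponin/Triton buffer at room temperature. Cultures at 0.3% parasitemia and 2.5% hematocrit were first exposed to compound for 72 h at 37 C; signals were normalised to artemisinin (0.29 uM) and vehicle wells.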
For orientation: qHTS replaces the single test concentration by a dilution series.

Assay [2] can be described thus: qHTS profiling for inhibitors of Plasmodium falciparum (DD2) proliferation (AID 743323). The conditions noted are these: lower = more inhibition; at 28.7 µM (top of the series). In outline: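 Parasite DNA quantified by SYBR Green fluorescence (ex 485, em 535 nm) after saponin/Triton lysis and overnight dark incubation. Cultures: 0.3% parasitemia, 2.5% hematocrit, 72 h, 37 C; data scaled between DMSO and 0.29 uM artemisinin.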

Assay [3] in a line: qHTS profiling for inhibitors of Plasmodium falciparum (HB3) proliferation (AID 743324).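 Note: 100% = DMSO vehicle wells and 0% = artemisinin-treated control wells.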 Conditions: Plasmodium falciparum HB3 blood-stage proliferation; at 28.7 µM (top of the series). In outline: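 SYBR Green fluorescence (485 ex/535 em) of lysed cultures, incubated overnight at room temperature in the dark, quantifies parasite DNA. Infected erythrocytes at 0.3% parasitemia and 2.5% hematocrit were exposed 72 h; values normalized to DMSO and 0.29 uM artemisinin controls.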

The nature of assay [4]: qHTS profiling of the MIPE4 collection as inhibitors of Plasmodium falciparum (3D7) proliferation (AID 743344).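 Note: scaled between DMSO vehicle wells and 0.29 µM artemisinin as full inhibition.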 The conditions noted are these: P. falciparum 3D7 in erythrocytes, SYBR Green DNA fluorescence, 72 h; at 28.5 µM (top of the series) unless noted. In outline: as §1
Assay [5] can be described thus: qHTS profiling of the MIPE4 collection as inhibitors of Plasmodium falciparum (DD2) proliferation (AID 743345). Conditions: P. falciparum Dd2 in erythrocytes, SYBR Green DNA, 72 h; at 28.5 µM (top of the series) unless noted. In outline:
as §1

Assay [6] in a line: qHTS profiling of the MIPE4 collection as inhibitors of Plasmodium falciparum (HB3) proliferation (AID 743347).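 Note: plate controls were DMSO vehicle wells for no effect and artemisinin wells for full effect.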 The conditions noted are these: P. falciparum HB3 in erythrocytes, SYBR Green DNA, 72 h; at 28.5 µM (top of the series) unless noted. Put shortly:
as §1

The nature of assay [7]: High-throughput drug toxicity screening in the BPDCN cell line Gen2.2 (AID 1224824).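 Note: cells exposed to compounds for 48 h before reading.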 Conditions: Gen2.2 BPDCN cells; at 45.8 µM (top of the series) unless noted. In outline:
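Seed 500 exponentially growing Gen2.2 cells/well; add compounds by pin tool; incubate 48 h, 37 °C, 5% CO2; add CellTiter-Glo, 15 min RT; read luminescence. % activity vs DMSO (100%) and bortezomib (0%).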

Assay [8] in a line: High-throughput drug toxicity screening in the BPDCN cell line Cal-1 (AID 1224825). The conditions noted are these: Cal-1 BPDCN cell viability, qHTS; at 45.8 µM (top of the series) unless noted. In outline:
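Viability of the BPDCN line Cal-1 is measured as ATP-based luminescence (CellTiter-Glo) following 48 h incubation with compounds. Percent activity uses DMSO-treated wells as 100% and 9.2 uM bortezomib as 0%.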

Assay [9] in a line: qHTS profiling of the MIPE4 collection as inhibitors of Plasmodium falciparum (DD2) proliferation (Rep 2) (AID 743346). The conditions noted are these: P. falciparum Dd2 in erythrocytes, SYBR Green DNA, 72 h; at 28.5 µM (top of the series) unless noted. Put shortly:
as §1

As to `COC(=O)[C@]12CCC(C)(C)C[C@@H]1[C@@H]1C(=O)C=C3[C@@]4(C)C=C(C#N)C(=O)C(C)(C)[C@@H]4CC[C@@]3(C)[C@]1(C)CC2`, the remaining parasite growth % (stronger effect = lower value) in assay [1] amounted to 0.25%. In assay [2], this compound had an activity, percent of control of 0.779%. In addition, the remaining proliferation (% of control), lower = more inhibition in assay [3] came to 2.29%. In assay [4], the parasite growth, % of DMSO control was 13.9%. The compound also came in with a parasite growth remaining, % of DMSO control (lower = more inhibition) in assay [5] of 7.23%. This compound also registered a growth, % of control in assay [6] of 11.3%. This compound also displayed a cell viability, % of control (lower = more cytotoxic) in [7] of 3.73%. The compound further registered a viability (% of control) in assay [8] of 2.87%.
In the case of `CC[C@@H]1C(=O)N(C)c2cnc(Nc3ccc(C(=O)NC4CCC(N5CCN(CC6CC6)CC5)CC4)cc3OC)nc2N1C(C)C` (stereo not given in full), the remaining parasite growth % (stronger effect = lower value) in assay [1] was -0.343%. For the same compound, the activity, percent of control in [2] was 1.64%. For the same compound, the parasite growth, % of DMSO control in assay [4] came out at 4.79%. Besides, in assay [5], the parasite growth remaining, % of DMSO control (lower = more inhibition) came out at 5.71%. For the same compound, the parasite growth, % of control (lower = inhibition) in assay [9] is 17.4%. In assay [7], this compound displayed a cell viability, % of control (lower = more cytotoxic) of 2.88%. In assay [8], this compound displayed a viability (% of control) of 3.23%.
On to `CNc1nccc(-c2cccnc2Oc2cc(C(=O)Nc3cccc(C(F)(F)F)c3)ccc2C)n1`, for which, in [1], the remaining parasite growth % (stronger effect = lower value) was found to be 5.98%. This compound also gave an activity, percent of control in [2] of 13.8%. In [4], this compound came in with a parasite growth, % of DMSO control of 6.2%. In addition, the parasite growth remaining, % of DMSO control (lower = more inhibition) in [5] came out at 31.1%. Further, the parasite growth, % of control (lower = inhibition) in assay [9] was found to be 19.8%. This compound also gave a cell viability, % of control (lower = more cytotoxic) in assay [7] of 13%. Besides, the viability (% of control) in assay [8] stood at 15.7%.
For `Nc1ccccc1NC(=O)c1ccc(CNc2nccc(-c3cccnc3)n2)cc1`, the remaining parasite growth % (stronger effect = lower value) in assay [1] is -1.31%. For the same compound, in [2], the activity, percent of control was 0.67%. For the same compound, the parasite growth, % of DMSO control in assay [4] turned out to be 5.35%. Besides, the parasite growth remaining, % of DMSO control (lower = more inhibition) in [5] stood at 7.08%. In addition, the parasite growth, % of control (lower = inhibition) in [9] was found to be 7.5%. The compound further had a growth, % of control in [6] of 2.52%. For the same compound, the cell viability, % of control (lower = more cytotoxic) in [7] turned out to be 12.7%. The compound further yielded a viability (% of control) in assay [8] of 5.36%.
As to `COc1cc(OC2CCN(C)CC2)ccc1Nc1ncc2c(n1)n(C1CCCC1)c(=O)n2C`, in assay [1], the remaining parasite growth % (stronger effect = lower value) turned out to be 9.94%. In [2], the activity, percent of control came to 3.56%. The compound further showed a parasite growth, % of DMSO control in [4] of 9.89%. In assay [5], this compound gave a parasite growth remaining, % of DMSO control (lower = more inhibition) of 9.37%. For the same compound, in assay [9], the parasite growth, % of control (lower = inhibition) stood at 18.2%. Moreover, the growth, % of control in [6] came to 7.29%. Moreover, the cell viability, % of control (lower = more cytotoxic) in [7] was 6.18%. The compound further registered a viability (% of control) in assay [8] of 3.73%.
In the case of `CC1(C)OC2=C(C(=O)c3ccccc3C2=O)[C@H](NCc2ccccc2)[C@H]1O`, in [1], the remaining parasite growth % (stronger effect = lower value) is -2.33%. The compound further displayed an activity, percent of control in assay [2] of 0.336%. Besides, in assay [3], the remaining proliferation (% of control), lower = more inhibition was -1.28%. In assay [4], this compound returned a parasite growth, % of DMSO control of 6.23%. Moreover, the parasite growth remaining, % of DMSO control (lower = more inhibition) in [5] is 7.16%. In [6], this compound had a growth, % of control of 3.94%. The same compound showed a cell viability, % of control (lower = more cytotoxic) in assay [7] of 12%. In addition, the viability (% of control) in [8] came to 8.3%.
Consider `COc1ccc(CC2SC(=O)NC2=O)cc1C(=O)NCc1ccc(C(F)(F)F)cc1` (stereo not given), for which the remaining parasite growth % (stronger effect = lower value) in assay [1] is 90.2%. In addition, the activity, percent of control in assay [2] was found to be 93.1%. The compound also gave a parasite growth, % of DMSO control in [4] of 32.5%. Further, the parasite growth remaining, % of DMSO control (lower = more inhibition) in [5] was found to be 91.4%. For the same compound, the parasite growth, % of control (lower = inhibition) in assay [9] came out at 56.9%. In assay [6], this compound displayed a growth, % of control of 55.5%. In [7], this compound returned a cell viability, % of control (lower = more cytotoxic) of 96%. Further, the viability (% of control) in assay [8] is 84.9%.
Consider `Nc1ccc(C(=O)c2cc3c(ccc4ccccc43)[nH]2)cc1`, for which, in [1], the remaining parasite growth % (stronger effect = lower value) was determined as 114%. The activity, percent of control in assay [2] is 98.8%. The compound also displayed a parasite growth, % of DMSO control in assay [4] of 292%. The compound further returned a parasite growth remaining, % of DMSO control (lower = more inhibition) in [5] of 83.6%. Further, the parasite growth, % of control (lower = inhibition) in assay [9] worked out at 118%. This compound gave a growth, % of control in assay [6] of 409%. The same compound showed a cell viability, % of control (lower = more cytotoxic) in assay [7] of 66.8%. In addition, the viability (% of control) in [8] is 8.09%.
Turning to `CCN1CCN(CC(=O)Nc2ccc(-c3cccc4c(=O)cc(N5CCOCC5)oc34)c3sc4ccccc4c23)CC1`, the remaining parasite growth % (stronger effect = lower value) in assay [1] is -0.258%. This compound also displayed an activity, percent of control in assay [2] of 0.865%. The remaining proliferation (% of control), lower = more inhibition in assay [3] was 0.111%. This compound also displayed a parasite growth, % of DMSO control in assay [4] of 5.76%. Also, in assay [5], the parasite growth remaining, % of DMSO control (lower = more inhibition) is 6.58%. The growth, % of control in assay [6] amounted to 7.23%. The compound further gave a cell viability, % of control (lower = more cytotoxic) in assay [7] of 1.44%. In [8], this compound came in with a viability (% of control) of 2.53%.
